Shown are actives, neighbours in structure and some others; about 2.4% of the full set was active somewhere.
miR122 inh – inhibitors of miR-122 in Huh7 cells | Huh7 miR-122 Renilla luciferase sensor, 48 h; neutral wells = 0, positive control = 100 | activation (reporter increase), % at 12.5 µM | 0.3% of 340,000 active | AID 602342;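 active = mean replicate activation score at least 90 and every replicate individually at or above 90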;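 also: higher luciferase means less miR-122 activity so hits act as miR-122 inhibitors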
Dyrk1A ADPGlo – blocks rat Dyrk1A kinase activity; 0.43% of 310,000 active; ADP-Glo luminescence, NFATc1 peptide; inhibition, % at 12.5 µM; Q63470;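 also: plate controls were vehicle with enzyme for no effect and no enzyme for full effect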
Wnt act – Wnt/beta-catenin pathway activation; Wnt/beta-catenin reporter cell assay, activator, plate reader; activation, % at 9.35 µM; 1.2% of 300,000 active; in the data active = activation above about 30%, passing the limit was not always enough;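 also: 0% = neutral control wells and 100% = positive control wells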
GSIS activator – GLuc luminescence reporter in INS-1E cells, primary screen for activators of glucose-dependent secretion of insulin; INS-1E GLuc reporter insulin secretion, 2-3 h; 0.61% of 370,000 active; activation, % at 16.6 µM;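 active = lowest replicate activation of at least 40%, so every replicate reaches that level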;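 also: 0% = median of neutral control wells and 100% = median of IBMX positive control wells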
NSD2 inh – blocks human histone methyltransferase NSD2. O96028. NSD2 peptide methylation, AlphaScreen, 120 min. inhibition, % at 12.5 µM. 0.54% of 310,000 active
MITF act – increases MITF-driven TRPM1 promoter luciferase signal; 0.75% of 300,000 active; SK-MEL-5 TRPM1-promoter luciferase, 24 h; % of positive control, neutral wells = 0; activation, % at 12.5 µM;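 active = mean activation of at least 80% with every replicate also reaching 80%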;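 also: 0% = neutral control wells and 100% = parthenolide positive control wells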
Dyrk1A artifact – counter-screen for Dyrk1A inhibitors: ADP-Glo luciferase artifacts; shares compounds with Dyrk1A ADPGlo; ADP-Glo luciferase artifact assay, no Dyrk1A, luminescence; AC50, µM (highest dose often 12 µM), without a hit: at the top dose activity change, negative = inhibition; 1,300 tested, under 10 active;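 active = fitted half-maximal dose AC50 no more than ten times the top valid tested dose, with luminescence dropping as dose rises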
An asterisk follows results filed as active; [ ] = another dose, or the depositor's remark. Rule as the data show it, unless noted: active = inhibition above about 50%; inactive = the rest.

CN1c2ccc(C#Cc3cccnc3)cc2[C@@H]2[C@@H](CCN2S(=O)(=O)c2ccccc2F)[C@@H]1CO was read as miR122 inh 52[16.7 µM] and GSIS activator -11.
For COCCCNc1c2c3c(cccc3[nH]c1=O)C(=O)c1ccccc1-2 the results were miR122 inh 39, Dyrk1A ADPGlo 65*, Wnt act 0, MITF act -7 and Dyrk1A artifact 15%.
CCOc1cc(-c2nc3ccccc3s2)ccc1O was read as miR122 inh 7, Dyrk1A ADPGlo 58*, Wnt act 26, GSIS activator 46, NSD2 inh -10, MITF act 53 and Dyrk1A artifact 8%.
CN(C[C@@H]1[C@@H](c2ccccc2)[C@H](CO)N1CC1CC1)C(=O)c1cccc(F)c1 was read as miR122 inh -17[16.7 µM] and GSIS activator 1.
For Nc1ccc(C(=O)Nc2nc3ccccc3s2)cc1 the results were miR122 inh 9, Dyrk1A ADPGlo 56*, Wnt act 35*, GSIS activator 1, MITF act 7 and Dyrk1A artifact 6%.
`Nc1nc(Nc2ccccc2)sc1C(=O)c1ccccc1` gave miR122 inh 10, Dyrk1A ADPGlo 81*, Wnt act 51*, GSIS activator 21 and Dyrk1A artifact 8%.
`COc1cccc(CNC(=O)C[C@H]2CC[C@H](NC(C)=O)[C@@H](CO)O2)c1` gave miR122 inh 0[16.7 µM] and GSIS activator 13.
Screening O=C(c1ccccc1)c1ccc2cc(O)ccc2c1 returned Dyrk1A ADPGlo 64*, Wnt act 20, GSIS activator -16, NSD2 inh 3, MITF act 47 and Dyrk1A artifact -1%.
O=C1NC(=O)/C(=C\c2ccc(Oc3cnccn3)cc2)S1 was read as Dyrk1A ADPGlo 59*, Wnt act 2, GSIS activator -28, NSD2 inh 0, MITF act 27 and Dyrk1A artifact 10%.
Cc1ccc(-c2noc(-c3cccs3)n2)cc1 was read as miR122 inh 4, Dyrk1A ADPGlo -1, Wnt act 25, GSIS activator -7 and MITF act 17.
Cc1cccc(NC(=S)NN2CCN(C)CC2)c1 was read as miR122 inh -5, Dyrk1A ADPGlo 54*, Wnt act -1, GSIS activator 29, NSD2 inh -2, MITF act -2 and Dyrk1A artifact 10%.
Screening O=C(Nc1cccc(Cl)c1)Nc1nccs1 returned miR122 inh 5, Dyrk1A ADPGlo 59*, NSD2 inh -1, MITF act 51 and Dyrk1A artifact 11%.
COc1ccc(OC)c(/C=C/C(=O)Nc2ccc3c(c2)CCC3)c1 was read as miR122 inh -8, Dyrk1A ADPGlo 15, Wnt act -1, GSIS activator 3, NSD2 inh 8 and MITF act -1.
`C(=N\Nc1ncnc2nc[nH]c12)/c1cccs1` gave miR122 inh -4, Dyrk1A ADPGlo 66*, Wnt act 61*, GSIS activator 1, NSD2 inh -4, MITF act 56 and Dyrk1A artifact -1%.
`NS(=O)(=O)c1ccc(N=Nc2c(O)c(C(=O)O)cc3ccccc23)cc1` gave Dyrk1A ADPGlo 54*, Wnt act -1, GSIS activator 1, NSD2 inh 16, MITF act -4 and Dyrk1A artifact 6%.
For CCOC(=O)CNc1nc(Cl)nc(Nc2ccc(C)cc2)n1 the results were miR122 inh -1, Dyrk1A ADPGlo 14, Wnt act 9, GSIS activator -5, NSD2 inh -3 and MITF act 4.
Cc1ccccc1-c1nc(-c2ccccn2)no1 was read as Dyrk1A ADPGlo -3, Wnt act -4, GSIS activator -1, NSD2 inh -5 and MITF act -73.
CCC(C)NC(=O)C1CCCN(S(=O)(=O)c2ccc3c(c2)CC(C)N3C(=O)C2CC2)C1 (stereo not drawn) was read as miR122 inh 10, Dyrk1A ADPGlo 58*, Wnt act -1, GSIS activator -9, MITF act -1 and Dyrk1A artifact 11%.
CC(C)NC(=O)Nc1ccc2c(c1)C(=O)N([C@H](C)CO)C[C@@H](C)[C@@H](CN(C)C(=O)CCC(F)(F)F)OCCCC[C@@H](C)O2 was read as miR122 inh -6[16.7 µM] and GSIS activator 25.
For O=C(C[C@H]1C=C[C@@H](NC(=O)c2cccnc2)[C@@H](CO)O1)NCc1ccncn1 the results were GSIS activator -3.
COc1ccc2c(c1)C(=NNc1ccc(C(=O)O)cc1)c1cc(OC)ccc1-2 was read as Dyrk1A ADPGlo 83*, Wnt act 7, GSIS activator 4, NSD2 inh 7, MITF act 12 and Dyrk1A artifact 10%.
CCN1CCN(CCCNC(=O)c2cc3cc4ccc(OC)cc4nc3o2)CC1 was read as miR122 inh -13, Dyrk1A ADPGlo 88*, MITF act 13 and Dyrk1A artifact 7%.
Screening O=C(Nc1cc2c(cc1Cl)OCCO2)c1ccco1 returned miR122 inh 10, Dyrk1A ADPGlo 4 and NSD2 inh -3.
For CC(C)CNC(=O)C1(N2C(=O)c3ccccc3C2=O)CCCC1 the results were miR122 inh -11, Dyrk1A ADPGlo -5, NSD2 inh -2 and MITF act -15.
For Cc1oc2ncnc(N)c2c1C the results were miR122 inh 1, Dyrk1A ADPGlo 50*, GSIS activator 22, NSD2 inh 0, MITF act 1 and Dyrk1A artifact 8%.
Screening COc1ccc2c3c([nH]c2c1)[C@H](CO)N(C(=O)C1CC1)CC31CN(C)C1 returned GSIS activator 20.
`COc1cc(/C=C2\SC(=Nc3ccccc3)NC2=O)cc(Cl)c1O` gave miR122 inh -7, Dyrk1A ADPGlo 51*, Wnt act 4, GSIS activator -9, NSD2 inh 14, MITF act 21 and Dyrk1A artifact 10%.
Screening N#C/C(=C\c1ccc(O)c(Br)c1)C(=O)N1CCCCC1 returned miR122 inh 4, Dyrk1A ADPGlo 41, Wnt act -1, GSIS activator -20 and NSD2 inh -1.
For O=C(NCC1CCCO1)c1cc(-c2ccccc2)on1 (stereo not drawn) the results were Dyrk1A ADPGlo 2, NSD2 inh -1 and MITF act 7.
Screening CCOc1ccc(CNC(=S)N/N=C/c2ccc(OC)c(OC)c2)cc1 returned Dyrk1A ADPGlo -4, Wnt act -2, GSIS activator -14, NSD2 inh -2 and MITF act -10.
Screening COc1cccc(C2CC(c3ccc(C)cc3)n3nc(N)nc3N2)c1 (stereo not drawn) returned miR122 inh -5, Dyrk1A ADPGlo -3, Wnt act -6 and GSIS activator -26.
Screening COc1ccc(-c2ccc(-c3nnn(CC(C)=O)n3)cc2)cc1 returned miR122 inh -2, Dyrk1A ADPGlo 3, NSD2 inh -1 and MITF act 50.
